The values that follow come from the supplement of paper PMC13172266.

The test system of the test is U2932 parental. The test can be described thus: cell proliferation relative to vehicle (% of vehicle); higher = less growth inhibition. Particulars: 500 nM; 72 h. In outline: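 Each of 348 targeted inhibitors was tested at 500 nM or 50 nM for 72 h on U2932 cells, both parental and two clones resistant to an ETS-targeting agent. Readout was by MTT with absorbance read on a Cytation 3. Proliferation appears as percent of proliferating cells relative to vehicle (DMSO).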
Consider `Cc1nc(C(=O)NCC(=O)O)c(O)c2ccc(Oc3ccccc3)cc12`, for which the cell proliferation was determined as 95.4.
On to `C[C@H]1c2cccc(O)c2C(=O)C2=C(O)[C@]3(O)C(=O)C(C(N)=O)=C(O)[C@@H](N(C)C)[C@@H]3[C@@H](O)[C@@H]21` [Doxycycline Hyclate], for which the cell proliferation amounted to 105.
The result for `CS(=O)(=O)c1ccc(C(=O)Nc2ccc(Cl)c(-c3ccccn3)c2)c(Cl)c1` [Vismodegib (GDC-0449)] reads 103.
For the compound `NC(=O)c1ncn([C@@H]2O[C@H](CO)[C@@H](O)[C@H]2O)c1N` [Acadesine], the cell proliferation was found to be 98.4.
Then `O=C(O)CCNc1cc(N2CCc3ccccc3CC2)nc(-c2ccccn2)n1`, with 99.8; and `Oc1cccc(-c2nc(N3CCOCC3)c3oc4ncccc4c3n2)c1`, with 48; and `C#Cc1cccc(Nc2ncnc3cc(OC)c(OCCCCCCC(=O)NO)cc23)c1`, with 43.9.
Then `CC1(C)CCC(c2ccc(Cl)cc2)=C(CN2CCN(c3ccc(C(=O)NS(=O)(=O)c4ccc(N[C@H](CCN5CCOCC5)CSc5ccccc5)c(S(=O)(=O)C(F)(F)F)c4)cc3)CC2)C1` [ABT-263 (Navitoclax)], with 86.6.
Consider `COc1ccc(-c2ccc3c(N4CCOCC4)nc(N4C[C@@H](C)O[C@@H](C)C4)nc3n2)cc1CO`, for which the cell proliferation is 57.7.
As to `CCN(CC)CCCC(C)Nc1ccnc2cc(Cl)ccc12` (stereo not given) [Chloroquine Phosphate], the cell proliferation came to 99.2.
